Assay results from PubChem BioAssay (NCI).
About 79,000 compounds went through this panel and 15% of them were active in at least one assay; those are over-represented in the sample as a whole. Activity calls are given as the source filed them. No stated cut-off is given here; in the data, active means growth inhibition above about 70%; inactive means the rest.

Assay: NCI Yeast Anticancer Drug Screen. Data for the sgs1 mgt1 strain (AID 161);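 further: 0% = growth of cultures given vehicle only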
Details: S. cerevisiae sgs1 mgt1 strain, at 50.0 µM, active compounds read high
Outline: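 Read-out: growth inhibition vs vehicle controls. Cells: mutant yeast strain deficient in DNA damage repair.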
In the case of CC1CNC(=S)O1 (centres undefined), the growth inhibition is reported as 5.05% (inactive).
With COc1ccccc1/C=N\NC(C)=O the growth inhibition was 5.35% (inactive).
In the case of CC(C)(C)OC(=O)NCCc1ccc(N)cc1, the growth inhibition is reported as 22.9% (inactive).
For COc1cc(-c2ccccc2)c(OC)cc1CCl, the growth inhibition was 17.8% (inactive).
With C=CCN1C(=O)c2ccccc2C1=O the growth inhibition was 11.6% (inactive).
With CC(=O)Nc1ccc(F)c([N+](=O)[O-])c1 the growth inhibition was 3.35% (inactive).
For O=C(CCC(=O)OCCCl)OCCCl, the growth inhibition was -5.6% (inactive).
For Cc1nc2ccc(Cl)c(Cl)c2s1, the growth inhibition was -3% (inactive).
With CSc1nc(=S)c2[nH]c(=S)[nH]c2[nH]1 the growth inhibition was -6.5% (inactive).
In the case of N#CC(/C(CCCC(=O)Nc1cccc([N+](=O)[O-])c1)=N/NC(=O)c1cc2ccccc2cc1O)c1ccccc1 (centres undefined), the growth inhibition is reported as -17.2% (inactive).
With CCn1c(=O)c(C#N)c2n(CC)c3cc(C)c(C)cc3n2c1=O the growth inhibition was -11% (inactive).
In the case of Cc1cccc(C)c1/[N+]([O-])=C/c1cccc([N+](=O)[O-])c1, the growth inhibition is reported as -3.3% (inactive).
For CC(=O)CCCCO, the growth inhibition was 10.8% (inactive).
With Cc1ccc(S(=O)(=O)n2ccnc2)cc1 the growth inhibition was -1.25% (inactive).
For CCCCCCCCC(C)(C)O, the growth inhibition was -1.25% (inactive).
In the case of Cc1ccc(C(=O)OCc2ccccc2CN2CCCCC2)cc1, the growth inhibition is reported as -22.6% (inactive).
In the case of COc1cc(NC(C)CCCN)c2nccc(C)c2c1 (centres undefined), the growth inhibition is reported as -27.1% (inactive).
For N#CC(C(=O)C(=O)Nc1cccc(C(F)(F)F)c1)c1c(Cl)cccc1Cl (centres undefined), the growth inhibition was 17.1% (inactive).
For COC(=O)[C@]1(C)CCCn2c(=O)n(-c3ccccc3)c(=O)n21, the growth inhibition was -6.65% (inactive).
In the case of CC1(C)Cc2ccccc2C(C)(Cl)C(=O)N1 (centres undefined), the growth inhibition is reported as 6.4% (inactive).
For CC(=O)Oc1cc(C)c(OC(C)=O)c(C)c1C, the growth inhibition was -2.15% (inactive).
In the case of COCn1cnc2c(F)ncnc21, the growth inhibition is reported as -5.1% (inactive).
For CCOC(=O)N1C(c2ccccc2)N(c2ccccc2)C(c2ccccc2)N1C(=O)OCC (centres undefined), the growth inhibition was 22.9% (inactive).
For CSC1(SC)CCCCCCCCCCC1, the growth inhibition was -17.9% (inactive).
For COc1cc(C(O)C(CO)Oc2c(OC)cc(C3OCC4C(c5cc(OC)c(O)c(OC)c5)OCC34)cc2OC)ccc1O (centres undefined), the growth inhibition was -2.05% (inactive).
With Oc1ccc2ccccc2c1C(c1ccccc1)N1CCOCC1 (centres undefined) the growth inhibition was -5.9% (inactive).
In the case of C/C=C/C(=O)OCCOc1ccccc1-c1ccccc1, the growth inhibition is reported as 4.35% (inactive).
With O=C(NCCO)c1ccc(Cl)cc1 the growth inhibition was -30.6% (inactive).
For COc1ccc(CCN=Cc2ccc(Cl)cc2)cc1OC, the growth inhibition was 15.4% (inactive).
With Nc1cccc(N2N=C(C(=O)O)CC2=O)c1 the growth inhibition was -40.9% (inactive).
With CN(NC(=O)c1ccccc1)C(=O)c1ccccc1 the growth inhibition was 11.6% (inactive).
In the case of COC(=O)[C@]1(C)CCC[C@]2(C)c3ccc(C(C)=O)cc3C(=O)C[C@@H]12, the growth inhibition is reported as 9.5% (inactive).
With Cc1nc(C)c(N2CCN(Cc3ccccc3)CC2)c(=O)[nH]1 the growth inhibition was -45.1% (inactive).
In the case of NC1=NC(c2ccccc2)N=C(Nc2ccccc2)N1 (centres undefined), the growth inhibition is reported as 16.4% (inactive).
For OCC1OC(n2ncc3c(Nc4ccccc4)ncnc32)C(O)C1O (centres undefined), the growth inhibition was 6.75% (inactive).
With CC(O)CCNC(c1ccccc1)C(O)c1ccccc1 (centres undefined) the growth inhibition was -2.85% (inactive).
With CCOP(=O)(OCC)/C(C#N)=C/c1cnc(-c2ccccc2)[nH]1 the growth inhibition was -32.8% (inactive).
In the case of Cc1cc2ncn(C3OC(CO)C(O)C3O)c2cc1C (centres undefined), the growth inhibition is reported as -8.25% (inactive).
In the case of Cc1cccc(NC(=O)CSc2nnc(Cc3ccccc3)o2)c1, the growth inhibition is reported as -15.1% (inactive).

Assay: NCI Yeast Anticancer Drug Screen. Data for the cln2 rad14 strain (AID 165);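 further: 0% = growth equal to vehicle treated cultures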
Details: S. cerevisiae cln2 rad14 strain, at 50.0 µM, active compounds read high
Outline: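 Each compound was tested on cln2 rad14 yeast. Inhibition of growth was calculated against vehicle-exposed controls.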
For CC1CNC(=S)O1 (centres undefined), the growth inhibition was -7.05% (inactive).
For COc1ccccc1/C=N\NC(C)=O, the growth inhibition was 2.25% (inactive).
In the case of CC(C)(C)OC(=O)NCCc1ccc(N)cc1, the growth inhibition is reported as -0.7% (inactive).
In the case of COc1cc(-c2ccccc2)c(OC)cc1CCl, the growth inhibition is reported as 6% (inactive).
In the case of C=CCN1C(=O)c2ccccc2C1=O, the growth inhibition is reported as 6.85% (inactive).
In the case of CC(=O)Nc1ccc(F)c([N+](=O)[O-])c1, the growth inhibition is reported as -13.7% (inactive).
For O=C(CCC(=O)OCCCl)OCCCl, the growth inhibition was -7.75% (inactive).
For Cc1nc2ccc(Cl)c(Cl)c2s1, the growth inhibition was -26% (inactive).
In the case of CSc1nc(=S)c2[nH]c(=S)[nH]c2[nH]1, the growth inhibition is reported as -35.9% (inactive).
With N#CC(/C(CCCC(=O)Nc1cccc([N+](=O)[O-])c1)=N/NC(=O)c1cc2ccccc2cc1O)c1ccccc1 (centres undefined) the growth inhibition was 9.4% (inactive).
With CCn1c(=O)c(C#N)c2n(CC)c3cc(C)c(C)cc3n2c1=O the growth inhibition was -24.2% (inactive).
In the case of Cc1cccc(C)c1/[N+]([O-])=C/c1cccc([N+](=O)[O-])c1, the growth inhibition is reported as -29.4% (inactive).
For CC(=O)CCCCO, the growth inhibition was -8.55% (inactive).
In the case of Cc1ccc(S(=O)(=O)n2ccnc2)cc1, the growth inhibition is reported as 15.9% (inactive).
With CCCCCCCCC(C)(C)O the growth inhibition was 3.05% (inactive).
With Cc1ccc(C(=O)OCc2ccccc2CN2CCCCC2)cc1 the growth inhibition was -19.7% (inactive).
With COc1cc(NC(C)CCCN)c2nccc(C)c2c1 (centres undefined) the growth inhibition was -8.15% (inactive).
In the case of N#CC(C(=O)C(=O)Nc1cccc(C(F)(F)F)c1)c1c(Cl)cccc1Cl (centres undefined), the growth inhibition is reported as -35% (inactive).
In the case of COC(=O)[C@]1(C)CCCn2c(=O)n(-c3ccccc3)c(=O)n21, the growth inhibition is reported as 9.75% (inactive).
For CC1(C)Cc2ccccc2C(C)(Cl)C(=O)N1 (centres undefined), the growth inhibition was 17.9% (inactive).
With CC(=O)Oc1cc(C)c(OC(C)=O)c(C)c1C the growth inhibition was -9.3% (inactive).
With COCn1cnc2c(F)ncnc21 the growth inhibition was -29.1% (inactive).
With CCOC(=O)N1C(c2ccccc2)N(c2ccccc2)C(c2ccccc2)N1C(=O)OCC (centres undefined) the growth inhibition was 3.3% (inactive).
With CSC1(SC)CCCCCCCCCCC1 the growth inhibition was -15.9% (inactive).
For Cc1ccc(C(O)(c2ccc(C)cc2)C2CCCCC2=C(c2ccccc2)c2ccccc2)cc1 (centres undefined), the growth inhibition was -7.35% (inactive).
For COc1cc(C(O)C(CO)Oc2c(OC)cc(C3OCC4C(c5cc(OC)c(O)c(OC)c5)OCC34)cc2OC)ccc1O (centres undefined), the growth inhibition was 10% (inactive).
In the case of Oc1ccc2ccccc2c1C(c1ccccc1)N1CCOCC1 (centres undefined), the growth inhibition is reported as -24.7% (inactive).
In the case of C/C=C/C(=O)OCCOc1ccccc1-c1ccccc1, the growth inhibition is reported as -16.3% (inactive).
With O=C(NCCO)c1ccc(Cl)cc1 the growth inhibition was 19.1% (inactive).
For COc1ccc(CCN=Cc2ccc(Cl)cc2)cc1OC, the growth inhibition was -1.2% (inactive).
For Nc1cccc(N2N=C(C(=O)O)CC2=O)c1, the growth inhibition was -12.7% (inactive).
With CN(NC(=O)c1ccccc1)C(=O)c1ccccc1 the growth inhibition was -15% (inactive).
In the case of COC(=O)[C@]1(C)CCC[C@]2(C)c3ccc(C(C)=O)cc3C(=O)C[C@@H]12, the growth inhibition is reported as -31.6% (inactive).
For Cc1nc(C)c(N2CCN(Cc3ccccc3)CC2)c(=O)[nH]1, the growth inhibition was 13% (inactive).
For NC1=NC(c2ccccc2)N=C(Nc2ccccc2)N1 (centres undefined), the growth inhibition was -15% (inactive).
With OCC1OC(n2ncc3c(Nc4ccccc4)ncnc32)C(O)C1O (centres undefined) the growth inhibition was -5.7% (inactive).
In the case of CC(O)CCNC(c1ccccc1)C(O)c1ccccc1 (centres undefined), the growth inhibition is reported as -7.4% (inactive).
With CCOP(=O)(OCC)/C(C#N)=C/c1cnc(-c2ccccc2)[nH]1 the growth inhibition was 16.1% (inactive).
With Cc1cc2ncn(C3OC(CO)C(O)C3O)c2cc1C (centres undefined) the growth inhibition was 21.5% (inactive).
With Cc1cccc(NC(=O)CSc2nnc(Cc3ccccc3)o2)c1 the growth inhibition was -39.2% (inactive).
